From PubChem
VACV mCherry inh – vaccinia inhibition (mCherry reporter). Vaccinia virus mCherry reporter infection, fluorescence. Potency, µM (doses to about 36.5 µM), hits mostly inhibitors. actives 0.63% (n = 310,000); calls by dose curve; tested in A549 cells; also: nearly all actives have a fitted effect of over 35% in size
Vaccinia Venus – inhibitors of vaccinia virus (Venus reporter); Vaccinia virus Venus reporter expression, fluorescence; Potency, µM (doses to about 36.5 µM), usual class: inhibitors; actives 0.46% (n = 330,000); AID 720580; calls by dose curve; tested in A549 cells; also: nearly all actives have a fitted effect of over 30% in size
HCV inh – blocks hepatitis C virus. Huh7.5.1 HCVcc-Cre infection, luciferase reporter, 44 h. AID 651820. Potency, µM (doses to about 41.8 µM), usual class: inhibitors. actives 3.4% (n = 340,000); active = well fitted inhibition curve with a large enough effect; inconclusive = small, poorly fitted or top-dose-only effect, or another doubt; inactive = no such curve, though single readings can be large or run the other way
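Cells (1,000/well) were plated 4 h before compound, then infected with HCVcc-Cre virus (~0.5 moi). After 44 h further culture, infection was read as luciferase luminescence following a 15 min substrate incubation at room temperature.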
A number is an active result; i = inactive; ? = inconclusive; nt = no result shown; ! = not confirmed by another sample; [ ] = remark or other dose. Compounds with a hit are over-represented: about 3.3% of the library has one in this group of screens.

SMILES | VACV mCherry inh | Vaccinia Venus | HCV inh
COc1ccc(-c2noc(CSc3nnc(C)n3-c3ccc(OC)cc3)n2)cc1 | i | i | nt
O=C(O)c1cccc2c1Cc1cc(Cl)ccc1-2 | i | i | i
NC(=O)N/N=C1\CCS(=O)(=O)c2ccc(F)cc21 | i | i | i
COc1ccc2cc(CN(C(=O)c3cc(C)nn3C)C3CC3)c(-c3ccc(Cl)cc3)nc2c1 | i | i | nt
NC(=O)CC(NC(=O)Cc1ccc(Br)cc1)c1ccc(NCC2CC2)c([N+](=O)[O-])c1 (stereo not given) | i | i | i
CCN(CC)CCNC(=O)c1nn(-c2ccc(Cl)cc2)c2c1CCc1cc(OC)ccc1-2 | ? | 13µM | ?
CCCCCn1c(Sc2nc3ccccc3s2)nc2c1c(=O)[nH]c(=O)n2C | 10µM | 10µM | 8.91µM
CCOC(=O)C1(CCOc2ccccc2)CCN(C(=O)c2ccc(-n3cccn3)cc2)CC1 | ? | i | ?
Cc1ccc(OCC(=O)N/N=C/c2ccccc2)c([N+](=O)[O-])c1 | i | i | i
CCCC(=O)Nc1nnc(SCc2cc(=O)c3ccc(C)cc3[nH]2)s1 | i | i | nt
COc1ccccc1Oc1ccc(NC(=O)c2ccc(Cl)cc2)cc1 | nt | nt | 2.82µM
Cc1ccc(-c2[nH]ncc2CNC(C)c2ccccc2)cc1 (stereo not given) | i | i | nt
CCOC(=O)N1CCc2c(sc3c2C(=O)NC(c2cc(OC)c(OC)c(OC)c2)N3)C1 (stereo not given) | i | i | nt
COc1ccccc1N1CCN(c2nc(CNC(=O)C3CCOC(C)(C)C3)nc3ccccc23)CC1 (stereo not given) | i | i | nt
Cc1c(C(O)CN2CCN(Cc3ccc4c(c3)OCO4)CC2)c2ccccc2n1C (stereo not given) | i | i | 18µM
CCN=c1scc(-c2cccs2)n1/N=C/c1cc(OC)ccc1O | i | i | 5µM
COc1cccc(C(=O)c2cn(CC(=O)Nc3ccc4c(c3)OCCO4)c3nc(C)ccc3c2=O)c1 | i | i | nt
CCCNc1c(NS(=O)(=O)c2c(F)c(F)c(F)c(F)c2F)c(=O)oc2ccccc12 | 5.01µM | ? | i
CC(Nc1nc(-c2ccc3c(c2)NC(=O)CO3)cs1)c1ccccc1 (stereo not given) | i | i | 11µM
C#CC[N+](C)(C)CCCCCCCCCC | 16µM | 14µM | ?
CCOC(=O)c1c(NC(=O)Cc2cccs2)sc(C(=O)NC2CCCC2)c1C | i | i | i
COc1ccc(C(C)NC(=O)Cc2cccs2)cc1 (stereo not given) | i | i | i
CCC1COCCS(=O)(=O)N1Cc1ccc(Cl)cc1 (stereo not given) | i | i | i
COc1cc(-c2cc3n(C)c(C)c(CCC(=O)NC4CCCCC4)c(=O)n3n2)cc(OC)c1OC | i | i | nt
N=c1n(CC(=O)c2cccc([N+](=O)[O-])c2)c2ccccc2n1Cc1ccccc1 | i | i | ?
SMILES | VACV mCherry inh | Vaccinia Venus | HCV inh
CCN(CC)S(=O)(=O)c1cc(NC(=O)C(=O)c2c(-c3ccccc3)cc3ccccn23)ccc1C | nt | nt | 13µM
Cc1ccc(-c2csc(NC(=O)c3cccc(S(=O)(=O)N4CCN(C)CC4)c3)n2)cc1 | i | i | ?
CCCN(C)CCCOc1cc2nc(N3CCCN(C)CC3)nc(NC3CCN(C)CC3)c2cc1OC | ? | 12.6µM | nt
CCOC(C(=O)OCCCN(CC)CC)(c1ccccc1)c1ccccc1 | i | i | i
CCCCCCCCNS(=O)(=O)CCNCCc1ccccc1 | i | ? | i
NCCCS(=O)(=O)O | i | i | 5.62µM!
CCCN(CCC)CCCNC(=O)c1cc2c(=O)oc3ccc(C)cc3c2s1 | i | i | nt
COC(=O)c1cn(C(=O)c2cc(Br)ccc2Cl)c2ccccc12 | nt | nt | i
Cc1ccnn1CC(=O)N1CCOc2c(cc(-c3ncc(C(F)(F)F)cc3Cl)cc2OCC2CCCO2)C1 (stereo not given) | i | i | nt
O=C(NCCc1nnc2n1CCN(Cc1ccsc1)CC2)c1ccc(F)cc1 | i | i | nt
CCc1cccc(NC(=O)C2CCCN2C(=O)Nc2ccc(C)cc2)c1 (stereo not given) | i | i | i
Cc1nnc(NC(=O)CSc2nc(C(C)C)nc3ccccc23)s1 | i | i | ?
C=CCC[C@@H](Cc1ccc(F)cc1)C(=O)OC[C@@H](Cc1ccccc1)NC(=O)[C@H](CC=C)CC(=O)NCCO | i | ? | 7.1µM
COc1ccccc1C(=O)Nc1ccc(OCc2cc(=O)n3cccc(C)c3n2)cc1 | i | i | nt
COc1ccc(NC(=O)C2CCN(c3cc(C)nc4c(-c5ccc(Cl)cc5)c(C)nn34)CC2)cc1 | i | i | nt
CCn1nnnc1Sc1nc(C)nc2scc(-c3ccccc3)c12 | i | i | nt
COC(=O)c1c(Cl)c2n3ccccc3c(C)c(-c3ccccc3)c-2c1C(=O)OC | i | i | 13µM
COc1ccc2[nH]cc(CCO)c2c1 | i | i | nt
COC(=O)Cc1ccc(NC(=O)c2ccc(C(C)(C)C)cc2)cc1 | nt | nt | 2.5µM
Cc1cccc2sc(N(CCN(C)C)C(=O)C3CCN(S(=O)(=O)c4cccs4)CC3)nc12 | i | i | ?
CCCCCn1c(=N)n(CC(O)COc2ccccc2OC)c2ccccc21 (stereo not given) | ? | ? | 11µM
O=C(Nc1ccc(Cl)c(C(F)(F)F)c1)c1nc2ccccc2nc1N1CCCCC1 | i | i | nt
CN(C)C(=O)OC1=C(c2ccccc2)Sc2ccccc2-n2cccc21 | i | i | nt
COc1ccc(C)cc1NC(=O)CSc1nc(=O)n(Cc2cccnc2)c2c1CCC2 | i | i | nt
COc1cccc(CNc2sc3c(c2C(=O)Nc2ccc(OC)cc2OC)CCC3)c1 | i | i | nt
SMILES | VACV mCherry inh | Vaccinia Venus | HCV inh
COc1cc(C(=O)Nc2ccc(OCc3cc(=O)n4cccc(C)c4n3)cc2)cc(OC)c1OC | 8.9µM | ? | nt
CCCN1CNc2c(c(=O)[nH]c(=S)n2CCc2ccc(C)cc2C)C1 | i | i | nt
CCOc1ccccc1NC(=O)COc1coc(CN2CCCc3ccccc32)cc1=O | ? | i | 12.6µM
CN(CC(=O)Nc1ccccc1Br)C(=O)c1ccccc1OCc1ccc(Cl)cc1 | 0.1µM | i | ?
C#CC[N+](C)(C)CCCCCCCC | nt | nt | i
CCN(CC)C(=O)Cn1ncc2c([nH]c3ccccc32)c1=O | i | i | nt
CCOc1ccc2nc(SCC#N)c(C#N)cc2c1 | nt | nt | i
O=C(c1ccco1)N1CCN(c2nc3ccc(Cl)cc3s2)CC1 | i | i | nt
Cc1cc(C(=O)CSc2nnc(-c3ccco3)o2)c(C)n1-c1ccc2c(c1)OCCO2 | nt | i | 13µM
CCOC(=O)n1c(=O)n(Cc2ccccc2)c2ccccc21 | i | i | i
O=C(c1ccccc1)c1ccc(OCCOCCN2CCN(Cc3ccccc3)CC2)cc1 | ? | i | 14.1µM
CCOC(=O)c1c(N)sc2c1CCC(C)C2 (stereo not given) | nt | i | i
O=C(CCSCc1cccc(Cl)c1)NCc1ccc(F)cc1Cl | i | i | nt
CC(C)C[C@H]1CNC(=S)N1CC1CCCN1C[C@H](Cc1ccc(O)cc1)N1C[C@H](Cc2ccccc2)N(CC2CCCCCC2)C1=S (stereo not given in full) | ? | i | 7.9µM
COc1ccc2c(C)cc(SCC(=O)Nc3cc(C(N)=O)cc(C(N)=O)c3)nc2c1 | i | i | 3.98µM
Cc1cc(/C=C2/NC(=O)NC2=O)c(C)n1-c1ccccn1 | i | i | i
COc1ccc(-c2cc3ccc(O)c(CN4CCOCC4)c3oc2=O)cc1OC | i | i | nt
C=CCOc1c(Br)cc(CNc2ccc(NC(=O)C(C)C)c(OC)c2)cc1OC | nt | nt | 10µM
